Results reported in PubChem BioAssay (NCI).
The panel holds about 83,000 compounds, 20% with a hit somewhere; the sample as a whole holds those more often.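 Plates (96-well) were seeded with cells, treated with compound at one concentration, and incubated for 48 hours before percent growth was determined.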 Values without a mark were called inactive. Calls of active or inactive are those of the source. Rule for the calls: active = growth percent below 10; inactive = the rest.

Key:
Assay in all cases: NCI-60 one-dose screen, 48 h (100 = growth as untreated, 0 = no growth, -100 = all killed)
Conditions in all cases: 10 µM unless noted
T-47D breast = tested on: T-47D breast
BT-549 breast = tested on: BT-549 breast
MDA-MB-435 melanoma = tested on: MDA-MB-435 melanoma
SW-620 colon = tested on: SW-620 colon
MCF7 breast = tested on: MCF7 breast
HCT-116 colon = tested on: HCT-116 colon
HCC-2998 colon = tested on: HCC-2998 colon
KM12 colon = tested on: KM12 colon

Compound | growth (T-47D breast) | growth (BT-549 breast) | growth (MDA-MB-435 melanoma) | growth (SW-620 colon) | growth (MCF7 breast) | growth (HCT-116 colon) | growth (HCC-2998 colon) | growth (KM12 colon)
COc1cccc(Nc2ccnc3[nH]c4ccc([N+](=O)[O-])cc4c23)c1 | 41.8% | 80.3% | -24.4% (active) | 56.5% | 19.7% | 24.5% | 84.8% | 27.2%
COc1ccc(-c2cn(-c3ccc(Cl)cc3)c(SCC(=O)c3ccc([N+](=O)[O-])cc3)n2)cc1 | 83.4% | 89.7% | 79.5% | 86.1% | 82.4% | 74.6% | 103% | 94.8%
Cc1cc(N2CCN(C)CC2)nc(NCc2cc(Nc3ccnc4cc(Cl)ccc34)ccc2F)n1 | -56.1% (active) | 30.4% | -43.6% (active) | -18.6% (active) | -9.33% (active) | -45.3% (active) | -12.7% (active) | 12.7%
CC1(C)O[C@H]2OC3CCC(=O)CC3(O)[C@H]2O1 (some centres undefined) | 91.8% | 104% | 112% | 105% | 108% | 95.1% | 98.7% | 102%
N=c1c2c(=N)n3c(nc2nc2n1-c1ccccc1Sc1ccccc1-2)sc1cc(Cl)ccc13 | 6.16% (active) | 42.2% | 21.1% | 32.4% | -2.03% (active) | 10.7% | -18.6% (active) | 19.9%
O=C(CCCCCCCCC(=O)N/N=C\c1cc(Cl)ccc1O)N/N=C\c1cc(Cl)ccc1O | 28.2% | 38.5% | 38.1% | 46.5% | 20% | 22.7% | 39% | 24.2%
Clc1nn2c(Cn3cnc4c(NCc5ccccc5)ncnc43)nnc2c2ccccc12 | 18.2% | 25.8% | 30.6% | 48.2% | 62.1% | 21.9% | 56.1% | 58.9%
CN1CCN(Cc2ccc(NC(=O)c3cncc(C#Cc4cncc5[nH]ncc45)c3)cc2C(F)(F)F)CC1 | 31.3% | 23.5% | 2.84% (active) | -29.1% (active) | 20.5% | 1.91% (active) | 6.34% (active) | 3.69% (active)
CCN1C(=O)N(CC)C2C1NN=c1s/c(=C\c3cc4ccccc4[nH]3)c(=O)n12 (centres undefined) | 2.04% (active) | 12.2% | -9.5% (active) | 19.8% | 3.88% (active) | 9.85% (active) | 10.3% | 10.3%
CC/C=C1/C(=O)C=C[C@@H]1C/C=C\CCCC(=O)OC | 62.4% | 16.6% | 4.2% (active) | 14.9% | 15.6% | -59.6% (active) | 114% | 17.1%
O=C1NC(=Nc2ccc(O)cc2)S/C1=C\c1cccs1 | 32.5% | 35.8% | -24.7% (active) | 27.2% | 11.8% | 32.9% | 59% | 13.9%
CS(=O)(=O)Cc1cnc(C2OCCO2)s1 | 129% | 97.6% | 109% | 113% | 96.4% | 98.8% | 107% | 88.9%
O=c1ccc2nc(C(F)(F)F)nn(-c3ccccc3)c-2c1 | -40.8% (active) | 69.2% | 62.3% | -63.3% (active) | -49.3% (active) | 35.2% | 102% | 96.8%
CCCCCCCCn1ccc2cc(NC(=O)Cn3cc(CN4CCN(CC)CC4)nn3)ccc21 | 58.2% | 71.8% | -84% (active) | -43% (active) | 38.9% | 61.8% | -12.2% (active) | 77.8%
O=C(Cn1nnc2ccccc21)Nc1ccc(-c2nc3ccccc3s2)cc1 | 66.9% | 86.5% | 95.9% | 94.5% | 28.9% | 97.4% | 93.7% | 91.4%
O=C1c2cc3c(cc2-c2c1c1ccc(Cl)cc1c(=O)n2C[C@H](O)CO)OCO3 | -6.44% (active) | 1.39% (active) | -59.7% (active) | -4.07% (active) | -1.79% (active) | -25.6% (active) | 4.32% (active) | -14.4% (active)
Oc1c(Cl)cc(Cl)c2ccc(Cn3cc(-c4cccc(C(F)(F)F)c4)nn3)nc12 | 58.9% | 75% | 73.9% | 28.7% | 42.3% | 14% | 99.5% | 100%
Cc1ccc(C(=O)c2ccc(CC(=O)N/N=C/c3ccc(O)cc3O)n2C)cc1 | 50.2% | 50.8% | 63.1% | 42.2% | 39.2% | 34.9% | 59.6% | 36.1%
O=C(N/N=C/c1ccc([N+](=O)[O-])cc1)c1ccc2nc(-c3ccc(Cl)cc3)[nH]c2c1 | 10.5% | 14% | 47.6% | 12.7% | 0.723% (active) | 14.6% | 14.9% | 13%
C=CC(C)(O)CC/C=C(\CO)C(=O)OC1C(C)OC(O[C@](C)(C=C)CC/C=C(\CO)C(=O)O[C@H]2C[C@@]3(C(=O)OC4OC(CO)C(O)C(O)C4OC4OC(C)C(OC5OC(CO)C(O)C5O)C(OC5OC(CO)C(O)C(O)C5O)C4O)C(CC2(C)C)C2=CCC4[C@@]5(C)CC[C@H](OC6OC(COC7OC(C)C(O)C(O)C7OC7OCC(O)C(O)C7O)C(O)C(O)C6NC(C)=O)C(C)(C)C5CC[C@@]4(C)[C@]2(C)C[C@H]3O)C(O)C1O (some centres undefined) | -54% (active) | 104% | -80.5% (active) | -43.2% (active) | -50% (active) | 6.13% (active) | -90.5% (active) | -86.7% (active)
N#Cc1c(-c2ccccc2)cc(-c2ccccc2)n(CCCC(=O)NO)c1=O | 18.7% | 53.9% | -12.4% (active) | 17.3% | 22.5% | 7.06% (active) | 47.4% | 24.9%
Cc1ccc(-c2nc(C#N)c(S(=O)(=O)NCCO)o2)cc1 | 43.1% | 64.7% | 68.5% | 33.8% | 37.9% | 51.6% | 98.1% | 88%
N#Cc1c(NC(=O)c2cccs2)[n+]([O-])c2ccc(Cl)cc2[n+]1[O-] | 91.4% | 113% | 89.2% | 85.3% | 101% | 79.8% | 111% | 98.6%
CCOC(=O)c1c2c(n3c1NCC3)-c1ccccc1C2=O | 97.7% | 86.9% | 90.8% | 91.8% | 90.6% | 103% | 91.4% | 103%
CS(=O)(=O)Nc1cc(-c2ccc3ncnc(Nc4ccc5c(cnn5Cc5cccnc5)c4)c3c2)cnc1Cl | 0.364% (active) | 17.1% | 53.9% | 66.8% | 15.2% | 69.8% | 65.7% | 82.9%
Cc1[nH]c(/C=C/C(=O)c2ccc(C(F)(F)F)c(F)c2)c(C)c1C(=O)NCC(C)C | 88.2% | 111% | 103% | 102% | 86% | 96.7% | 98.9% | 101%
O=C(CSc1nnc2sc(Nc3cccc(Cl)c3)nn12)c1ccc(F)cc1 | 76.4% | 97.8% | 100% | 99% | 90.4% | 85.8% | 103% | 95.8%
CCOC(=O)c1c(NC(=O)CSc2n[nH]c3nc4ccccc4n23)sc(CC)c1C | 97.1% | 137% | 103% | 104% | 91.9% | 93.9% | 105% | 98.3%
